Values without a mark were called inactive. The source made the active and inactive calls. Calls follow the shape of the dose curve; as a rule, active = well fitted activation curve with a large enough effect in the repeat runs; inconclusive = weak or mixed curves; inactive = flat fitted curve, though single readings scatter.
target: KiSS-1 receptor (Homo sapiens) (UniProt Q969F8); assay: Human kisspeptin (KISS1R) small molecule agonists, calcium flux assay in KISS1R-HEK293 cells (AID 1920064); conditions: KISS1R-HEK293, calcium flux fluorescence, agonist; series mostly up to 76.8 µM; activation: at the top concentration
Description: National Center for Advancing Translational Sciences [NCATS]
Division of Preclinical Innovation [DPI]
U.S. Environmental Protection Agency [EPA]
National Institutes of Environmental Health Sciences [NIEHS]
National Toxicology Program [NTP]
U.S. Food and Drug Administration [FDA]
Kisspeptin and its receptor KISS1R play key roles in mammalian reproduction due to their involvement in the onset of puberty and control of the hypothalamic-pituitary-gonadal axis such as regulates GnRH release from the hypothalamus. The kisspeptin/KISS1R system also plays a direct role in peripheral organs (including the ovary, testis, uterus, and placenta) and is implicated in reproductive diseases such as miscarriage and polycystic ovary syndrome (PCOS). Abnormal KISS1R activity is associated with abnormal puberty, infertility, endometriosis, and hormone-dependent tumors. The KISS1 receptor (KISS1R, also called GPR54), a G-protein-coupled receptor (GPCR), acts (through phospholipase C) to increase intracellular inositol trisphosphate and then release intracellular calcium stores. Cell-based KISS1R-HEK293 assay is using HEK293 cells that have been genetically engineered to express the human KISS1R, which activity can be measured by calcium signaling. A compound/drug can activate (agonist) KISS1R that can be monitored by levels of intracellular calcium.
KISS1R-HEK293 cells developed by Codex Corp contain human KISS1R gene, which was stably integrated into HEK 293 cells. The compound activation can be detected by fluorescence intensity via calcium flux assay. This cell line has been used to screen the Tox21 10K compound library to identify agonists of KISS1R.
KISS1R-Hek293 cells were dispensed at 1500 cells/4uL/well in 1536-well black wall/clear bottom plates using a multidrop dispenser. After the assay plates were incubated at a 37 C/5% CO2 incubator for 18 hours, 4 microL of Calcium Dye Solution was added to each well. The plates were incubated at 37 C for 1 hour. And then 23 nL of compounds dissolved in DMSO, positive controls, or DMSO only was transferred to the assay plate by a pin tool station. The fluorescence intensity in the plates was measured using FDSS 7000EX kinetic plate reader with a filter set of Ex/Em=480/540 for 3 min at 1 sec intervals. Each test compound was measured at 15 concentrations and in triplicates.
% is scaled to controls: 0 for no effect and ±100 for the full control effect.

Sequence of KiSS-1 receptor (Homo sapiens) (Q969F8 whole entry, looked up): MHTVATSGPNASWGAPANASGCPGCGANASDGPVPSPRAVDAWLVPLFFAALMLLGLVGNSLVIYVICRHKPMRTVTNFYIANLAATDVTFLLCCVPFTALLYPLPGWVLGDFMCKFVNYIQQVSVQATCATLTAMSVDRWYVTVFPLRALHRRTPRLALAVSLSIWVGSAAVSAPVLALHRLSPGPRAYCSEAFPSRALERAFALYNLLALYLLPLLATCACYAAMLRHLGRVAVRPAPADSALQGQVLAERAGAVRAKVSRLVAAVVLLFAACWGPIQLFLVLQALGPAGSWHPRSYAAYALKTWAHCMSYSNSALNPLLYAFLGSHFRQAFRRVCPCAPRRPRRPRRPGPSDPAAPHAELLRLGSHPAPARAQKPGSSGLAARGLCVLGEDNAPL

SMILES	activation	Potency
COc1ccc(C(=O)NCc2ccc(OCCN(C)C)cc2)cc1OC	0.0536% [at 35.3 µM]	
CCC(O)CO (stereo not given)	0.676%	
CS(=O)(=O)O	-3.85%	
Nc1ncnc2c1ncn2Cc1c(F)cccc1Cl	-2.5% [at 35.3 µM]	
OC[C@H]1O[C@H](O[C@H]2O[C@H](CO)[C@@H](O)[C@H](O)[C@H]2O)[C@H](O)[C@@H](O)[C@@H]1O	-1.93%	
CC(=O)c1ccccc1O	-2.84%	
CC(C)CCCCCOC(=O)CCS	2.1%	
CC(C)(C)C(=O)OCOP(=O)(COCCn1cnc2c(N)ncnc21)OCOC(=O)C(C)(C)C	-1.05% [at 35.3 µM]	
CC(=O)SC[C@@H](C)C(=O)N1CCC[C@H]1C(=O)N[C@@H](Cc1ccccc1)C(=O)O	-0.756% [at 35.3 µM]	
Nc1ccc(S(=O)(=O)Nc2ccc(Cl)nn2)cc1	3.23% [at 35.3 µM]	
C1CN(CCOCCN2CCOCC2)CCO1	-2.37%	
CCCC(=O)C(C)=O	-0.134%	
c1cc(C(c2ccc(OCC3CO3)cc2)C(c2ccc(OCC3CO3)cc2)c2ccc(OCC3CO3)cc2)ccc1OCC1CO1 (stereo not given)		inactive
C=CC(=O)CC	-0.115%	
CC(=O)O[C@@H]1C[C@@H]2CC[C@@]1(C)C2(C)C	0.95%	
CCCCCCCCOC(=O)CCCCCCCCC(=O)OCCCCCCCC	-2.77%	
Cc1cc(C)c(C)c(O)c1	2.02%	
COCCOCCOCCOCCOCCO	3.01%	
CC(=O)OCC(=O)[C@@]1(O)CC[C@H]2[C@@H]3CCC4=CC(=O)C=C[C@]4(C)[C@H]3[C@@H](O)C[C@@]21C	1.95% [at 35.3 µM]	
CCOC(=O)OC(=O)OCC	-2.18%	

SMILES	activation	Potency
O=[N+]([O-])c1ccc2c(c1)Cc1ccccc1-2		inactive
COC(=O)c1ccccc1C	0.957%	
NC(=O)C1CO1 (stereo not given)	-3.89%	
CC(C)=CCCC(C)O (stereo not given)	-0.604%	
C[Si](C)O[Si](C)C	-0.445%	
CO[C@H]1C=CO[C@@]2(C)Oc3c(C)c(O)c4c(O)c(c(/C=N/N5CCN(C)CC5)c(O)c4c3C2=O)NC(=O)/C(C)=C\C=C[C@H](C)[C@H](O)[C@@H](C)[C@@H](O)[C@@H](C)[C@H](OC(C)=O)[C@@H]1C		inactive
COC(=O)c1cc(Cl)ccc1OC	-1.16% [at 35.3 µM]	
CCOCCOC(=O)/C=C/c1ccc(OC)cc1	-0.419% [at 35.3 µM]	
C[N+]1([O-])CCOCC1	-4.75%	
Cc1c(O)cccc1C(=O)N[C@@H](CSc1ccccc1)[C@H](O)CN1C[C@H]2CCCC[C@H]2C[C@H]1C(=O)NC(C)(C)C		inactive
CN(C1CCCCC1)S(=O)(=O)c1ccccc1N	-2.31%	
O=S(=O)(O)c1cc(O)c(O)c(S(=O)(=O)O)c1	0.815%	
ClC(c1ccccc1)(c1ccccc1)c1ccccc1	-1.4%	
Cc1ccc(N(C)C)cc1		inactive
O=C(O)c1cc(O)c(O)c(O)c1		inactive
C(=C\c1ccccc1)/c1ccccc1	0.252%	
C=C(C)C(=O)OCCOP(=O)(O)O	-0.612%	
NC(=O)NC1N=C([O][Al])NC1=O (stereo not given)	0.515% [at 35.3 µM]	
NC(=O)NNc1ccccc1		inactive
CN(C)/N=N/c1nc[nH]c1C(N)=O		inactive

From PubChem BioAssay (Tox21)
